Experimental data reported in the supplement of paper PMC7411054.
Counter-ions that a name gives are not always drawn.

How the values were obtained:
Conditions in all cases: treatment time: 24 h
[1] = tested on: A549-ACTB-RAB5A; assay: lowest phenotypically active concentration; higher = less potent
Outline: (§1)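 Fifteen reporter lines derived from A549, HepG2 and WPMY1 cells by gene editing, carrying BFP for segmentation plus GFP and RFP/FusionRed markers, were exposed to 0.3, 1, 3 or 9 µM for 24 h in four wells each and imaged live. Live-cell features from each well were normalised to solvent control wells. A well set counted as deviating when ≥3 of 4 wells lay beyond the 95th percentile of control Euclidean distances, and as reproducible when the median replicate Pearson correlation exceeded the 95th percentile of non-replicates. Phenotypic activity was assigned only when both criteria were met.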

[2] = tested on: A549-GM130-SQSTM1; assay: as above
Outline: as §1

[3] = tested on: A549-TUBA1B-RELA; assay: as above
Outline: as §1

[4] = tested on: HepG2-ACTB-RAB5A; assay: as above
Outline: as §1

[5] = tested on: A549-ACTB-RAB5A; assay: phenotypically active (imaging signature differs from DMSO and reproducible) at any of 0.3-9 uM (binary (1 = active, 0 = inactive)); higher = active
Outline: as §1

[6] = tested on: A549-CANX-COX4; assay: as above
Outline: as §1

[7] = tested on: A549-GM130-SQSTM1; assay: as above
Outline: as §1

[8] = tested on: A549-TP53BP1-CLTA; assay: as above
Outline: as §1

[9] = tested on: A549-TUBA1B-RELA; assay: as above
Outline: as §1

[10] = tested on: HepG2-ACTB-RAB5A; assay: as above
Outline: as §1

[11] = tested on: HepG2-CANX-COX4; assay: as above
Outline: as §1

[12] = tested on: HepG2-GM130-SQSTM1; assay: as above
Outline: as §1

[13] = tested on: HepG2-TP53BP1-CLTA; assay: as above
Outline: as §1

[14] = tested on: HepG2-TUBA1B-RELA; assay: as above
Outline: as §1

[15] = tested on: WPMY1-ACTB-RAB5A; assay: as above
Outline: as §1

[16] = tested on: WPMY1-CANX-COX4; assay: as above
Outline: as §1

[17] = tested on: WPMY1-GM130-SQSTM1; assay: as above
Outline: as §1

[18] = tested on: WPMY1-TP53BP1-CLTA; assay: as above
Outline: as §1

[19] = tested on: WPMY1-TUBA1B-RELA; assay: as above
Outline: as §1

[20] = tested on: WPMY1-GM130-SQSTM1; assay: lowest phenotypically active concentration; higher = less potent
Outline: as §1

| SMILES | lowest phenotypically active concentration [1] [µM] | lowest phenotypically active concentration [2] [µM] | lowest phenotypically active concentration [3] [µM] | lowest phenotypically active concentration [4] [µM] | phenotypically active [5] | phenotypically active [6] | phenotypically active [7] | phenotypically active [8] | phenotypically active [9] | phenotypically active [10] | phenotypically active [11] | phenotypically active [12] | phenotypically active [13] | phenotypically active [14] | phenotypically active [15] | phenotypically active [16] | phenotypically active [17] | phenotypically active [18] | phenotypically active [19] | lowest phenotypically active concentration [20] [µM] |
| --- | --- | --- | --- | --- | --- | --- | --- | --- | --- | --- | --- | --- | --- | --- | --- | --- | --- | --- | --- | --- |
| O=C(NOCC1CC1)c1ccc(F)c(F)c1Nc1ccc(I)cc1Cl | ≤ 0.3 | 1 | 9 | ≤ 0.3 | 1 (active) | 0 (inactive) | 1 (active) | 1 (active) | 1 (active) | 1 (active) | 1 (active) | 1 (active) | 1 (active) | 1 (active) | 0 (inactive) | 0 (inactive) | 0 (inactive) | 0 (inactive) | 0 (inactive) |  |
| COc1cc(OC)c2cc(-c3ccncc3)cnc2c1 [DMPQ dihydrochloride] | 9 | 9 |  |  | 1 (active) | 0 (inactive) | 1 (active) | 1 (active) | 0 (inactive) | 0 (inactive) | 1 (active) | 0 (inactive) | 0 (inactive) | 0 (inactive) | 0 (inactive) | 1 (active) | 0 (inactive) | 1 (active) | 0 (inactive) |  |
| CSc1ccc2c(c1)N(CCC1CCCCN1C)c1ccccc1S2 (stereo unspecified) [thioridazine] | 3 | 3 | 3 | 9 | 1 (active) | 0 (inactive) | 1 (active) | 1 (active) | 1 (active) | 1 (active) | 1 (active) | 1 (active) | 1 (active) | 1 (active) | 1 (active) | 1 (active) | 1 (active) | 1 (active) | 1 (active) | 9 |
| Cc1ccc(NC2=CC(=O)c3sc(C)nc3C2=O)cc1 [Ryuvidine] | 9 | 9 | 3 | 3 | 1 (active) | 0 (inactive) | 1 (active) | 1 (active) | 1 (active) | 1 (active) | 0 (inactive) | 1 (active) | 1 (active) | 0 (inactive) | 1 (active) | 1 (active) | 1 (active) | 0 (inactive) | 1 (active) | 1 |
| COc1cc(C(C)=O)ccc1OCCCN1CCC(c2noc3cc(F)ccc23)CC1 [iloperidone] | 3 | 9 | 3 |  | 1 (active) | 0 (inactive) | 1 (active) | 0 (inactive) | 1 (active) | 0 (inactive) | 0 (inactive) | 0 (inactive) | 0 (inactive) | 0 (inactive) | 0 (inactive) | 0 (inactive) | 0 (inactive) | 0 (inactive) | 0 (inactive) |  |
| CC(C)OC(=O)c1cc2c(OCC(O)CNC(C)(C)C)cccc2[nH]1 (stereo unspecified) | 3 | 9 | 3 | 9 | 1 (active) | 0 (inactive) | 1 (active) | 1 (active) | 1 (active) | 1 (active) | 0 (inactive) | 0 (inactive) | 1 (active) | 1 (active) | 1 (active) | 1 (active) | 1 (active) | 1 (active) | 1 (active) | 9 |
| NC(=O)c1cccc(-c2cc(Nc3ccc(OC(F)(F)F)cc3)ncn2)c1 | 9 | 9 | 9 |  | 1 (active) | 0 (inactive) | 1 (active) | 1 (active) | 1 (active) | 0 (inactive) | 0 (inactive) | 1 (active) | 0 (inactive) | 0 (inactive) | 1 (active) | 0 (inactive) | 1 (active) | 1 (active) | 0 (inactive) | 9 |
| O=C(O)[C@@H]1[C@H]2C[C@H]3c4[nH]c5ccccc5c4CCN3C[C@@H]2CC[C@@H]1O [Yohimbinic acid monohydrate] | 9 | 3 | 9 |  | 1 (active) | 0 (inactive) | 1 (active) | 1 (active) | 1 (active) | 0 (inactive) | 0 (inactive) | 0 (inactive) | 0 (inactive) | 0 (inactive) | 1 (active) | 1 (active) | 1 (active) | 1 (active) | 1 (active) | 9 |
| N#C/C(=C/c1ccc(-c2cc(Cl)ccc2Cl)o1)C(=O)Nc1cccc2ncccc12 | 3 | 9 | ≤ 0.3 | 3 | 1 (active) | 0 (inactive) | 1 (active) | 0 (inactive) | 1 (active) | 1 (active) | 0 (inactive) | 0 (inactive) | 0 (inactive) | 0 (inactive) | 0 (inactive) | 1 (active) | 0 (inactive) | 0 (inactive) | 0 (inactive) |  |
| Cc1c(O)cccc1C(=O)N[C@@H](CSc1ccccc1)[C@H](O)CN1C[C@H]2CCCC[C@H]2C[C@H]1C(=O)NC(C)(C)C [nelfinavir] | 9 | 9 | 9 | 9 | 1 (active) | 0 (inactive) | 1 (active) | 0 (inactive) | 1 (active) | 1 (active) | 1 (active) | 1 (active) | 0 (inactive) | 1 (active) | 1 (active) | 1 (active) | 1 (active) | 0 (inactive) | 1 (active) | 3 |
| O=C(NCCN1CCC(n2c(=O)[nH]c3ccccc32)CC1)c1cc2cc(F)ccc2[nH]1 | 9 | 9 | 3 | 9 | 1 (active) | 0 (inactive) | 1 (active) | 0 (inactive) | 1 (active) | 1 (active) | 1 (active) | 1 (active) | 1 (active) | 1 (active) | 1 (active) | 1 (active) | 1 (active) | 1 (active) | 1 (active) | 9 |
